Reference: the supplement of paper PMC10849652
Of roughly 8,800 targets only a part is listed; those with a hit were picked by preference. About 0.5% of all pairs of compound and target were hits. A number with no mark means an inactive call.

Experiments:
Experiment in all cases: log2 fold change, soluble protein after heating vs DMSO (PISA); higher = thermal stabilisation; K562 lysate, 10 uM; active = over 0.2 and 3.5 SD of the protein, either way, in both replicates (recomputed)
[1] = compound: CS(=O)(=O)CCNCc1ccc(-c2ccc3ncnc(Nc4ccc(OCc5cccc(F)c5)c(Cl)c4)c3c2)o1 [lapatinib]
Summary of the method: (§1)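 A 30 min treatment with 10 μM compound was applied to crude K562 extract at 1 mg/mL protein in PBS pH 7.4 with 1 mM MgCl2. Heating for 3 min spanned 48°C-58°C, after which aliquots were pooled, adjusted to 0.5% NP-40 at 4°C and spun at 21,000xg for 90 min. TMTpro 16plex LC-MS/MS of the supernatant, with channel sums equalised, gave values recorded as log-two fold change in thermal stability against solvent controls, from duplicates.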

[2] = compound: CS(=O)(=O)N1CCN(Cc2cc3nc(-c4cccc5[nH]ncc45)nc(N4CCOCC4)c3s2)CC1 [pictilisib]
Summary of the method: as §1

[3] = compound: C[C@@H](Oc1cc(-c2cnn(C3CCNCC3)c2)cnc1N)c1c(Cl)ccc(F)c1Cl [crizotinib]
Summary of the method: as §1

[4] = compound: C[C@H](C1=CC=C(C=C1)C(=O)NC2=C3C=CNC3=NC=C2)N
Summary of the method: as §1

[5] = compound: C[C@H](Nc1ncnc2nc[nH]c12)c1cc2cccc(Cl)c2c(=O)n1-c1ccccc1 [duvelisib]
Summary of the method: as §1

[6] = compound: Cc1cc(Nc2cc(CN3CCOCC3)c3nc(C)c(Cc4ccc(Cl)cc4F)n3n2)n[nH]1 [gandotinib]
Summary of the method: as §1

[7] = compound: Cc1cc(Nc2cc(N3CCN(C)CC3)nc(Sc3ccc(NC(=O)C4CC4)cc3)n2)n[nH]1 [tozasertib]
Summary of the method: as §1

[8] = compound: Cc1ccc(-n2nc(C(C)(C)C)cc2NC(=O)Nc2ccc(OCCN3CCOCC3)c3ccccc23)cc1 [doramapimod]
Summary of the method: as §1

[9] = compound: Cc1ccc(NC(=O)c2ccc(CN3CC[C@H](N(C)C)C3)c(C(F)(F)F)c2)cc1Nc1nccc(-c2cncnc2)n1 [bafetinib]
Summary of the method: as §1

[10] = compound: Cc1cccc(CC(=O)N2CCc3c2ccc(-c2cn(C)c4ncnc(N)c24)c3F)n1
Summary of the method: as §1

Sequence of UniProt O00767 (O00767 whole entry, looked up): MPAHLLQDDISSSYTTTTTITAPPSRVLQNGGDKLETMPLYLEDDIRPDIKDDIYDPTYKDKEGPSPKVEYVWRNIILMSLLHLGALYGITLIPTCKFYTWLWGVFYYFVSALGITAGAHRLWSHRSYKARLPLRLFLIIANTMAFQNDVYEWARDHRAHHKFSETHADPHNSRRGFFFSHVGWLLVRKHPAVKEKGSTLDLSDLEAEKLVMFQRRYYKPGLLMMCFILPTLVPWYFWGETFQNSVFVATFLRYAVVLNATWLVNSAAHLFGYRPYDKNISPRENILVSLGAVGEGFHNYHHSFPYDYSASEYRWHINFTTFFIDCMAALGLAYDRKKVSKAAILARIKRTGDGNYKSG
Sequence of UniProt P58004 (P58004 whole entry, looked up): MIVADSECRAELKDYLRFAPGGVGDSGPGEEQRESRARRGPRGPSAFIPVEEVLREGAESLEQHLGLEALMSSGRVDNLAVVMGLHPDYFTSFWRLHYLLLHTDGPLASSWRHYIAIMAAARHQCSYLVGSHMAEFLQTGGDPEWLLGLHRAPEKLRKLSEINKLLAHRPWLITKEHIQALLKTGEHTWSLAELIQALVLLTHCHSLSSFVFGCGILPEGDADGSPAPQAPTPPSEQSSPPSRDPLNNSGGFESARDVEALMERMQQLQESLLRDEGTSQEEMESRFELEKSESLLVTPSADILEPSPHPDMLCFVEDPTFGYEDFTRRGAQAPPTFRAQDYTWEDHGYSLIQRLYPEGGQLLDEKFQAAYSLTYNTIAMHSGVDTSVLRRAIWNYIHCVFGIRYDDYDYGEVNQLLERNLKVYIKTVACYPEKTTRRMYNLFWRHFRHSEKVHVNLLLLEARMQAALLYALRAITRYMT
Sequence of UniProt Q02094 (Q02094 whole entry, looked up): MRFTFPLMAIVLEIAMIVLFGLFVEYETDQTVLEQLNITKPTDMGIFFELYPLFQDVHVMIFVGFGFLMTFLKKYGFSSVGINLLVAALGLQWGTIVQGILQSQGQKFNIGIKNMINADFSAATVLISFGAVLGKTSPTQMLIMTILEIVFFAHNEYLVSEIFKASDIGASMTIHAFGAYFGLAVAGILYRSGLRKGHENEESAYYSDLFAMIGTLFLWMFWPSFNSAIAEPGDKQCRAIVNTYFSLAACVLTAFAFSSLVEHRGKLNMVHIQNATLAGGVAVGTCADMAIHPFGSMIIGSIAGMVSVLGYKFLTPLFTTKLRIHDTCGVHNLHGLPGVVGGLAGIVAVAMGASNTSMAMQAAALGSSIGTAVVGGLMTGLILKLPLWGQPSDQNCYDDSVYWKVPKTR
Sequence of UniProt Q9BRS2 (Q9BRS2 whole entry, looked up): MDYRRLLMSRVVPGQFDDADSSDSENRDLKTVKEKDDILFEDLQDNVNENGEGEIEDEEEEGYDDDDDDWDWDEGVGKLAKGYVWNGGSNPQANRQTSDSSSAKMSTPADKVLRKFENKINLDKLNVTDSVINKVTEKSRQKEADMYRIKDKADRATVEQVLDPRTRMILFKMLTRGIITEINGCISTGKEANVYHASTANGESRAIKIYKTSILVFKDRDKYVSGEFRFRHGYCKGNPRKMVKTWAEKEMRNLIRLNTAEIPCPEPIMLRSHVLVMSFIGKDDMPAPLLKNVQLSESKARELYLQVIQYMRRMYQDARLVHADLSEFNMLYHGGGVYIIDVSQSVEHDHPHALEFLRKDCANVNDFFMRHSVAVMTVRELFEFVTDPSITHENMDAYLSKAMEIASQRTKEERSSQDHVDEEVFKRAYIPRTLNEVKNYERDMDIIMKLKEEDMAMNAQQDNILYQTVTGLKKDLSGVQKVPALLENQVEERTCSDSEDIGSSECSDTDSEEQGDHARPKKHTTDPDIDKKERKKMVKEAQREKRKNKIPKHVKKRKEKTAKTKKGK
Sequence of UniProt Q6NUQ1 (Q6NUQ1 whole entry, looked up): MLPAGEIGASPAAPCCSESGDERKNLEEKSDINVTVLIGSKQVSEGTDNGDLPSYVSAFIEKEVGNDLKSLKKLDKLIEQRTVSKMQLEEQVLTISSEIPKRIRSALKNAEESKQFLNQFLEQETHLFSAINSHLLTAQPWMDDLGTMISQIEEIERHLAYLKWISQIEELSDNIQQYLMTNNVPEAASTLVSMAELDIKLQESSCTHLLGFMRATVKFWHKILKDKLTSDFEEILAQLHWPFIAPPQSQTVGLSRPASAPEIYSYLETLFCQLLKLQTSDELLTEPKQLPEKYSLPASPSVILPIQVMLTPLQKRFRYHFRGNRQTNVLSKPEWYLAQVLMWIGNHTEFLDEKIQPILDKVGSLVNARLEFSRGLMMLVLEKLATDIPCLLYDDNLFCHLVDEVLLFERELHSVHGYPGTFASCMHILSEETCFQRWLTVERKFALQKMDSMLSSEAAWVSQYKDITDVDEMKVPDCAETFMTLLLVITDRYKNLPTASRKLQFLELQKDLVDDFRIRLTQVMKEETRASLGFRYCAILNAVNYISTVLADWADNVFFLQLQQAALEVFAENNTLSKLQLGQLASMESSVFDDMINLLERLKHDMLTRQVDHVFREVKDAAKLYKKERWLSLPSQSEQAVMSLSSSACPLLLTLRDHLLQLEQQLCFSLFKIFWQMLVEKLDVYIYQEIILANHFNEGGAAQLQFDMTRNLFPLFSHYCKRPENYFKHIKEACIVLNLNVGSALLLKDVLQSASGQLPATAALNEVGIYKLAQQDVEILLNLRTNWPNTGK
Sequence of UniProt Q4ADV7 (Q4ADV7 whole entry, looked up): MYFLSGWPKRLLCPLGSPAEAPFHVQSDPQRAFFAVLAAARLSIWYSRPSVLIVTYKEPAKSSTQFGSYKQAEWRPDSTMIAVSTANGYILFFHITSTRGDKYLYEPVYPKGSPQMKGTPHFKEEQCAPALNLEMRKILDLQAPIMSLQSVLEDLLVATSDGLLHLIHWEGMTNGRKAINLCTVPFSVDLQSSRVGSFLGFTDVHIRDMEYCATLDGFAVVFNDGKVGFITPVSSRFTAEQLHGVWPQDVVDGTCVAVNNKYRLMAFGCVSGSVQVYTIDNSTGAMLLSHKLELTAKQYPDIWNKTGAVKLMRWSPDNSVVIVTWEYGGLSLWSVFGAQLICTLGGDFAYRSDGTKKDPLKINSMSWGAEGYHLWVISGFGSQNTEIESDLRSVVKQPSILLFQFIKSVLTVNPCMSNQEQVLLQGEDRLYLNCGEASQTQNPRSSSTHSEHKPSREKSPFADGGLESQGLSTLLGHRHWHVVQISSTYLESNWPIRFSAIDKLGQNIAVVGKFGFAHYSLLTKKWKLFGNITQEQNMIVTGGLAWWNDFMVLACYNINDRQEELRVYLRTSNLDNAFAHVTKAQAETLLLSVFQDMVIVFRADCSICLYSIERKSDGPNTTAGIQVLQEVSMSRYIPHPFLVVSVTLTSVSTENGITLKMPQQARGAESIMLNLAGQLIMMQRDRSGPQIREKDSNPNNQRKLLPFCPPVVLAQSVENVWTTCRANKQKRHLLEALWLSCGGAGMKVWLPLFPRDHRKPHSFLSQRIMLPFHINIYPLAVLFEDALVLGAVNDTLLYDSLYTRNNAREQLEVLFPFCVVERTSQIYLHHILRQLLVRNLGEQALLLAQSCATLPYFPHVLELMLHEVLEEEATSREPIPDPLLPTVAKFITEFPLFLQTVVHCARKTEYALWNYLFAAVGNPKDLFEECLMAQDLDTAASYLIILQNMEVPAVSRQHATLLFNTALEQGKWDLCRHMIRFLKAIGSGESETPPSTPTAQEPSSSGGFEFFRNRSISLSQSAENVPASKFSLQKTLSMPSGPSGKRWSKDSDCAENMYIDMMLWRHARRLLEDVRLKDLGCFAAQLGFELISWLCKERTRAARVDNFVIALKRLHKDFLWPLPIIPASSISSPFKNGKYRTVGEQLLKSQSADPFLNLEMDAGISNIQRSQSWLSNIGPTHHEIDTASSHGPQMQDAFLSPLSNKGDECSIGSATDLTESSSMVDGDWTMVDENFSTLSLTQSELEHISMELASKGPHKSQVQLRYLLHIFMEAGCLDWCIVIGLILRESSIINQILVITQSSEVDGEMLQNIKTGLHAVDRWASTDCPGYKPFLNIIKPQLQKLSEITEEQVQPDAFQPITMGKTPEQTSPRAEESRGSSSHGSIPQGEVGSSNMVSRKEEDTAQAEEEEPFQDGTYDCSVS
Sequence of UniProt Q53S08 (Q53S08 whole entry, looked up): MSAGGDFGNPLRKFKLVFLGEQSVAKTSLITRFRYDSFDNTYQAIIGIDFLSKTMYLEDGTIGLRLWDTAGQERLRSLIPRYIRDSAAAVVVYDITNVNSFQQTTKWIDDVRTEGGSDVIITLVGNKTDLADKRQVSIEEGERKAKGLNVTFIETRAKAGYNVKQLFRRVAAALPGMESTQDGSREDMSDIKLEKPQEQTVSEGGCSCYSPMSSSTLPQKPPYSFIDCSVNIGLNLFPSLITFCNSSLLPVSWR
Sequence of UniProt Q8IZV5 (Q8IZV5 whole entry, looked up): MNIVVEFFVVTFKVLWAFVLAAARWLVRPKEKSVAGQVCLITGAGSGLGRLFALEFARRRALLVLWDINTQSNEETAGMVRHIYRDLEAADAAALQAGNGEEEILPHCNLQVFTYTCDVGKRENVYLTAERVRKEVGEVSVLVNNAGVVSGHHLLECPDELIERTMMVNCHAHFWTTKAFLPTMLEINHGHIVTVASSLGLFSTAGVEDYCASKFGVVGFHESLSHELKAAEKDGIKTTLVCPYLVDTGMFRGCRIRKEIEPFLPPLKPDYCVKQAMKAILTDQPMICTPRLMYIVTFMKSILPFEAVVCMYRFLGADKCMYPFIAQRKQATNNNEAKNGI
Sequence of UniProt P60059 (P60059 whole entry, looked up): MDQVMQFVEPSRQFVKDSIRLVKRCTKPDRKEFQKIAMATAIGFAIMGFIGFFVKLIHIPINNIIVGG
Sequence of UniProt Q5HYI8 (Q5HYI8 whole entry, looked up): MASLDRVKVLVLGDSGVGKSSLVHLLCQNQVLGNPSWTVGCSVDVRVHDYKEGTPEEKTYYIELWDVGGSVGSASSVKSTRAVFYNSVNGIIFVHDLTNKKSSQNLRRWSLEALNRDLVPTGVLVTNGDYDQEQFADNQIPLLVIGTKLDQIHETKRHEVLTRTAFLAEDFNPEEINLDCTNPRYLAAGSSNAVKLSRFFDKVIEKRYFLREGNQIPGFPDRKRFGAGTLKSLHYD

Row | Target | log2 fold change [1] | log2 fold change [2] | log2 fold change [3] | log2 fold change [4] | log2 fold change [5] | log2 fold change [6] | log2 fold change [7] | log2 fold change [8] | log2 fold change [9] | log2 fold change [10]
1 | RIC1 (UniProt Q4ADV7) | 0.016 | -0.02 | -0.06 | -0.032 | -0.048 | -0.092 | 0.01 | 0.026 | 0.3 (active) | 0.108
2 | SESN2 (UniProt P58004) | -0.085 | -0.047 | -0.042 | 0.041 | 0.047 | 0.038 | -0.006 | -0.031 | -0.15 | 0.003
3 | RAB6D (UniProt Q53S08) | 0.005 | -0.008 | -0.036 | -0.058 | 0 | 0.189 | 0.015 | -0.001 | -0.136 | 0.154
4 | RPS4X (UniProt P62701) | -0.006 | 0.009 | -0.024 | 0.209 | 0.012 | -0.038 | -0.018 | -0.01 | -0.008 | -0.04
5 | RPL37A (UniProt P61513) | -0.012 | -0.01 | -0.011 | 0.312 (active) | -0.088 | -0.131 | -0.087 | -0.044 | 0.02 | -0.2
6 | RAC2 (UniProt P15153) | -0.057 | 0.016 | -0.018 | -0.05 | -0.026 | -0.025 | -0.062 | -0.014 | -0.042 | 0.031
7 | RINT1 (UniProt Q6NUQ1) | -0.069 | -0.065 | -0.06 | -0.058 | 0.046 | -0.039 | 0.025 | 0.069 | -0.058 | 0.132
8 | RBM4 (UniProt Q9BWF3) | -0.015 | -0.01 | 0.018 | 0.183 | -0.003 | -0.097 | 0.075 | -0.109 | -0.02 | -0.069
9 | REXO4 (UniProt Q9GZR2) | 0 | -0.128 | 0.017 | 0.349 (active) | -0.003 | -0.169 | -0.017 | -0.056 | -0.06 | -0.139
10 | RSU1 (UniProt Q15404) | 0.001 | 0.045 | 0.07 | 0.329 (active) | 0.007 | -0.116 | 0.015 | -0.045 | 0.039 | -0.135
11 | RIOK1 (UniProt Q9BRS2) | -0.044 | 0.197 | -0.015 | 0.92 (active) | 0.037 | -0.138 | 0.008 | 0.025 | -0.056 | -0.134
12 | RDH10 (UniProt Q8IZV5) | 0.004 | -0.035 | 0.062 | -0.039 | 0.022 | 0.055 | -0.032 | -0.012 | 0.001 | 0.043
13 | SEC24D isoform 2 (UniProt O94855) | 0.016 | -0.03 | 0 | 0.031 | 0.017 | -0.02 | 0.005 | 0 | -0.026 | -0.019
14 | SAMD4A (UniProt Q9UPU9) | 0.282 | 0.047 | -0.041 | -0.064 | -0.046 | -0.036 | 0.088 | 0.019 | -0.215 | 0.101
15 | SCD (UniProt O00767) | 0.059 | 0 | -0.08 | -0.443 (active) | 0.067 | 0.155 | 0.065 | 0.077 | -0.053 | 0.273
16 | RARS (UniProt P54136) | 0.003 | 0.019 | -0.047 | 0.039 | -0.018 | -0.078 | 0.019 | 0.042 | -0.029 | 0.041
17 | RBSN (UniProt Q9H1K0) | -0.008 | -0.024 | -0.012 | -0.032 | 0.093 | 0.019 | 0.13 | -0.026 | 0.026 | 0.059
18 | SCML2 (UniProt Q9UQR0) | 0.035 | -0.027 | -0.022 | 0.034 | 0.006 | -0.045 | 0.029 | 0 | -0.017 | -0.014
19 | RNF113A (UniProt O15541) | 0.012 | 0.021 | 0.024 | -0.072 | -0.009 | 0.068 | 0.002 | 0.016 | 0 | 0.034
20 | RPS26P11 (UniProt Q5JNZ5) | 0.024 | -0.008 | -0.085 | -0.484 (active) | 0.076 | 0.147 | -0.055 | 0.021 | -0.072 | 0.24 (active)
21 | RXRB isoform 3 (UniProt P28702) | 0.085 | -0.096 | -0.011 | 0.046 | -0.051 | -0.074 | 0.006 | -0.091 | -0.11 | 0.023
22 | RABL3 (UniProt Q5HYI8) | 0.036 | -0.028 | -0.102 | -0.017 | 0.198 | -0.097 | -0.003 | 0.085 | -0.05 | 0.031
23 | RHAG (UniProt Q02094) | -0.046 | -0.002 | -0.038 | -0.381 (active) | 0.113 | 0.07 | 0.05 | 0.032 | 0.004 | 0.184
24 | SCO2 (UniProt O43819) | 0.118 | -0.057 | 0.026 | -0.163 | 0.092 | 0.048 | -0.007 | 0.002 | 0.029 | 0.101
25 | SASS6 (UniProt Q6UVJ0) | 0.001 | -0.056 | -0.01 | 0.099 | -0.018 | -0.076 | 0.004 | -0.01 | -0.032 | -0.054
26 | REEP5 (UniProt Q00765) | -0.001 | -0.026 | 0.024 | -0.11 | 0.01 | 0.061 | -0.052 | -0.03 | -0.027 | 0.055
27 | RAP1B (UniProt F5GZG1) | 0.003 | 0.02 | -0.022 | -0.313 | 0.016 | 0.127 | 0.103 | -0.115 | -0.098 | 0.201
28 | RPL36AL (UniProt Q969Q0) | 0.05 | 0.031 | 0.216 | 0.01 | -0.033 | -0.038 | 0.047 | -0.131 | 0.137 | 0.003
29 | SEC61G (UniProt P60059) | -0.094 | 0.139 | 0.209 | -0.331 | 0.105 | 0.46 (active) | -0.168 | 0.098 | -0.192 | 0.338
30 | RECQL5 (UniProt O94762) | 0.277 | 0.06 | 0.049 | 0.084 | 0.029 | -0.15 | 0.031 | -0.008 | -0.062 | -0.09
